TDP1 cell CPT – growth inhibition of DT40 Tdp1-/-;hTDP1 cells with camptothecin (screen for TDP1 inhibitors); chicken DT40 Tdp1-/-;hTDP1 cells + 20 nM CPT, ATP luminescence, 48 h; Potency, µM (top dose mostly 46.2 µM), actives largely listed as inhibitors; 12% of 420,000 active; note: nearly all actives have a fitted effect of over 55% in size
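Chicken DT40 Tdp1-/- cells complemented with human TDP1, 400 cells/well, exposed to compounds plus 20 nM camptothecin for at least 48 h at 37 C; viability read as ATP content by CellTiter-Glo luminescence.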
DT40 TDP1 no CPT – qHTS for Inhibitors of human tyrosyl-DNA phosphodiesterase 1 (TDP1): qHTS in cells in absence of CPT | DT40 Tdp1-/- hTDP1 cells, no CPT, ATP luminescence, 48 h | Potency, µM (doses to about 46.2 µM), most hits filed as inhibitors | 15% of 420,000 active | AID 686978, 2013; note: nearly all actives have a fitted effect of over 55% in size
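Seeded 400 DT40-hTDP1 cells/well (vehicle DMSO, no 20 nM CPT); pinned compounds; ≥48 hr at 37 °C; CellTiter-Glo luminescence as viability measure.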
TDP1 inh – inhibitors of human tyrosyl-DNA phosphodiesterase TDP1; 0.28% of 350,000 active; Potency, µM (series often up to 130 µM), actives largely listed as inhibitors; recombinant TDP1, AlphaScreen DNA substrate cleavage; Q9NUW8; AID 485290; note: nearly all actives have a fitted effect of over 40% in size
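Tdp1 1 nM final; 15 min RT w/ cpd; substrate 15 nM, 5 min; beads 10 ug/ml, 10 min; AlphaScreen read. Neg ctrl: no enzyme.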
ClpP mod – qHTS Assay for Activators of ClpP | ATP-dependent Clp protease proteolytic subunit (Bacillus subtilis (strain 168)), P80244 | purified B. subtilis ClpP, FRET peptide cleavage, 20 min | Potency, µM (top dose mostly 57.5 µM) | 1.9% of 340,000 active | AID 651965, 2013; active = well fitted falling curve with a large enough effect; inconclusive = small, poorly fitted or top-dose-only effect; inactive = no such curve, though single readings can be large or run the other way; note: the source files actives as falling curves though it sought activators and does not explain the sign; nearly all actives have a fitted effect of over 65% in size
Target sequence (P80244 whole entry, looked up): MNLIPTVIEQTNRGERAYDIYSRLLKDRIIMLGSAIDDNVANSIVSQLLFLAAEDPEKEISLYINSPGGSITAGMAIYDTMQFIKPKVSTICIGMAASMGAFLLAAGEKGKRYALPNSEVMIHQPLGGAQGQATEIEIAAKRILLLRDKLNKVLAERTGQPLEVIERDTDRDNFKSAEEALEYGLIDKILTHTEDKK
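ClpP 10 microg/mL final, pH 8 Tris/KCl buffer with BSA, glycerol, Tween-20; compound pinned in; FRET-FV substrate; RT 20 min; Ex320/Em430; ΔFRET vs ADEP 5.8 microM, DMSO, no enzyme.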
Numbers stand for hits; i = inactive; ? = inconclusive; nt = no result given; ! = a repeat was not active; [ ] = remark or other dose. Only some compounds are listed: those with a hit (about 17% of all), similar ones and a draw of the others. Unless noted, calls come from the whole dose curve; as a rule, active = well fitted curve in the direction sought with a large enough effect; inconclusive = small, poorly fitted or top-dose-only effect, or another doubt; inactive = no such curve, though single readings can be large; an effect the other way counts as inactive or inconclusive.

SMILES | TDP1 cell CPT | DT40 TDP1 no CPT | TDP1 inh | ClpP mod
O=C1C2C3CCC(CC3)C2C(=O)N1c1ccccc1 (stereo not drawn) | i | i | nt | nt
O=C(N/N=C/c1ccccc1F)c1ccccc1OCc1ccccc1 | ? | 21µM | nt | nt
COc1ccc(C(=O)N2CCC(C)(C(=O)NS(=O)(=O)C3CC3)C2)cc1F (stereo not drawn) | i | i | nt | i
C=CC(=O)OCC(CO)(COC(=O)C=C)COC(=O)C=C | nt | nt | i | nt
O=C(/C=C/c1ccc(OC2CSC2)cc1)c1ccc(Cl)cc1 | ? | ? | i | i
CCOc1ccc(/C=N/NC(=S)NC2CC3CCC2C3)cc1 (stereo not drawn) | ? | ? | i | ?
CC(C)N1CCC(C)(C(=O)Nc2ccc(-n3cccc3)cc2)C1 (stereo not drawn) | ? | ? | nt | i
CCCN1CCN(C(=O)c2cc3c(s2)-c2ccccc2S(=O)(=O)C3)CC1 | nt | nt | i | nt
O=C(Cn1c(=O)[nH]c2ccccc2c1=O)N1CCN(c2cccc(Cl)c2)CC1 | i | i | i | 31.6µM
COc1ccc(NS(=O)(=O)c2cccc(C(=O)NCC(c3ccccc3OC)N3CCCC3)c2)cc1 (stereo not drawn) | ? | ? | i | i
COc1ccc(NC(=O)N(C)[C@H]2C[C@H]3c4[nH]c5ccc(-c6ccc(OC)cc6)cc5c4CCN3C[C@H]2[C@H](C)O)cc1 | ? | ? | nt | i
CCn1ccc2cc(S(=O)(=O)N3CCC(C(=O)NCCc4ccccc4Cl)CC3)ccc21 | ? | ? | i | i
CCN(CC)CCN(C(=O)c1ccco1)c1nc2c(C)c(C)ccc2s1 | 23.1µM | 20.6µM | i | i
O=C(c1ccc2c(c1)N(Cc1ccccc1)C(=O)c1ccccc1S2(=O)=O)N1CCN(Cc2ccccc2)CC1 | 10.3µM | 7.31µM | i | i
Cc1cccc(-c2nnc3n(CCc4ccccc4)c(=O)c4ccccc4n23)c1 | ? | 25.9µM | i | i
C#CCN(C(=O)c1ccc(OC2CCN(Cc3ccccn3)CC2)cc1)C1CCCCC1 | 16µM | ? | i | i
O=C(Cc1ccccc1)NN1C(=O)C2C3C=CC(C4CC34)C2C1=O (stereo not drawn) | i | i | i | i
Cc1ccc(C(=O)N2CCC(C(=O)c3ccc(Cl)cc3)CC2)cc1 | ? | 12µM | nt | i
CSc1ccc(C2C(C#N)=C(N)Oc3cc4c(cc32)OCO4)cc1 (stereo not drawn) | 21µM | ? | i | i
O=C(COC(=O)c1ccc[n+]([O-])c1)Nc1ccc(Cl)cc1[N+](=O)[O-] | i | i | i | i
COc1cc(N)c(Cl)cc1C(=O)N[C@H]1CCN(CCCOc2ccc(F)cc2)C[C@@H]1OC | i | 27µM | i | nt
Nc1nc(-c2cccnc2)nn1S(=O)(=O)c1ccccc1 | i | i | nt | 35µM
O=S1(=O)CCOC[C@H](CC2CCCCC2)N1Cc1ccccc1 | ? | ? | nt | i
CCCCCCCCCCCCC/C=C/[C@@H](O)[C@@H](N)CO | 9.2µM! | 12µM! | i | i
CCCC(=O)N1CCC1(C)C(=O)NS(=O)(=O)c1ccccc1Cl (stereo not drawn) | i | i | nt | i
SMILES | TDP1 cell CPT | DT40 TDP1 no CPT | TDP1 inh | ClpP mod
CCOc1ccc(S(=O)(=O)N2CCOCC2)cc1NC(=O)CSCc1ccc(C)cc1 | 5.2µM | 4.6µM | i | i
CCc1nn(CC(=O)N(CC)Cc2ccccc2)c(=O)c2cc3occc3n12 | 23µM | 16µM | i | i
COc1cccc(NC(=O)CSc2nn3c(=O)c(C)nnc3s2)c1 | i | i | i | i
CS(=O)(=O)N1CCN(c2ccc([N+](=O)[O-])c(NCc3ccccc3)c2)CC1 | ? | ? | i | i
NNC(=O)c1ccc(CSc2n[nH]c(=O)[nH]c2=O)cc1 | i | i | 45µM | nt
CC(C)=C[C@H]1C[C@H](C)[C@H]2CC[C@H](C)c3c(O[C@@H]4OC[C@@H](O)[C@H](O)C4O)c(O)c(C)c1c32 (stereo partly drawn) | i | ? | i | i
CC[C@@H](C)[C@@H]1CN([C@@H](C)CN2CCC[C@H]2CN2C(N)=NC[C@H]2CC(C)C)C(=N)N1CCCC1CCCC1 | ? | 23µM | i | ?
O=C(NC1CCCCC1)C(c1ccc2ncccc2c1)N(Cc1ccccc1)C(=O)c1ccc2c(c1)OCCO2 (stereo not drawn) | 13µM | ? | i | i
COc1ccccc1NC(=S)N(Cc1cccs1)C1CCCC1 | ? | 6.51µM | i | nt
COc1ccccc1NC(=S)NCc1cccs1 | i | i | i | 12.6µM
Cc1c(F)cccc1NS(=O)(=O)c1ccc2c(c1)n(C)c(=O)c(=O)n2C | i | i | i | nt
COc1ccc(C2Nc3ccccc3C(=O)N2Cc2ccccn2)cc1COc1ccc(NC(C)=O)cc1 (stereo not drawn) | nt | nt | i | nt
C/C(=N\NC(=O)c1c(Br)c(C)nn1C)c1ccc(NC(=O)c2ccoc2C)cc1 | i | 23.1µM | i | i
COc1ccc(OC)c(Nc2ncnc3c2cnn3-c2cccc(C)c2)c1 | 5.17µM | 4.61µM | i | ?
O=C1NC2(CCCCC2)C(=O)N1CC(=O)N1CCc2ccccc21 | i | i | i | nt
O=[N+]([O-])c1cccc(-c2nc(-c3cccs3)c(-c3cccs3)[nH]2)c1 | 21µM | 21µM | i | i
CCc1cccc(CC)c1C(OC(C)=O)c1cccnc1 (stereo not drawn) | i | ? | nt | i
Cc1ccc(C2CC(=O)C=C(NCc3ccccc3)C2)cc1 (stereo not drawn) | 5.2µM | 4.6µM | nt | i
CCOC(=O)N/N=C1/C[C@@H](O)[C@@H](O)[C@@H]2[C@@H]3C(=O)N(C4CCCCC4)C(=O)[C@H]3CC[C@@H]12 | nt | nt | i[21 µM] | nt
O=C(C1CCCN(S(=O)(=O)c2ccc(Br)s2)C1)N1CCCCCC1 (stereo not drawn) | 21µM | 15µM | i | i
O=C(c1ccco1)N1CCN(c2ccc(N3CCCCC3)nn2)CC1 | i | i | i | i
CC(C)Cc1nnc(NC(=O)CN2C(=O)NC3(CC(C)CC(C)(C)C3)C2=O)s1 (stereo not drawn) | ? | ? | i | i
CCc1ccccc1NS(=O)(=O)c1ccc2[nH]cc(C(=O)N3CCCCC3)c(=O)c2c1 | i | i | nt | i
CCCNC(=O)C1(C)CCCN(Cc2cccc(C#N)c2)C1 (stereo not drawn) | 18µM | 21µM | nt | i
CN(C)c1ccc(/C=C/c2ccnc3ccccc23)cc1C=O | 16µM | 10µM | nt | i
SMILES | TDP1 cell CPT | DT40 TDP1 no CPT | TDP1 inh | ClpP mod
CCOC(=O)c1cnc(-n2nc(C)cc2C)nc1Nc1ccccc1OC | nt | nt | i | nt
O=C(Nc1ccc(-c2nc3ccccc3[nH]2)cc1)c1ccco1 | 14.6µM | 14.6µM | i | i
CC(C)(C)c1ccc(-c2nc(SCCCOc3ccccc3)n3[nH]c(=O)cc3n2)cc1 | ? | ? | i | i
Cc1[nH]c(=O)c(C#N)cc1-c1ccc2nccn2c1 | i | i | i | nt
COc1ccc(C(=O)CCN2CCC(C)CC2)cc1 | 13µM | 12µM | nt | i
Cc1ccc(NS(=O)(=O)c2ccc(-c3cc(C)no3)cc2)c(C)c1 | 4.6µM | 5.8µM | i | i
Cc1ccc(C(=O)N2CCCN(c3nc4cc5c(cc4cc3C#N)OCO5)CC2)cc1 | ? | 15µM | i | nt

High-throughput results: PubChem BioAssay, National Center for Advancing Translational Sciences (NCATS)
